Screening data as filed in PubChem BioAssay.
RORgamma inh – inhibitors of mouse ROR gamma transcriptional activity; Drosophila S2 Gal4-RORgamma UAS-luciferase reporter, 20 h; Potency, µM (top dose mostly 53.6 µM), most hits filed as inhibitors; actives 5.4% (n = 310,000); further: nearly all actives have a fitted effect of over 60% in size
Target sequence (P51450 whole entry, looked up, the tested form may be a part): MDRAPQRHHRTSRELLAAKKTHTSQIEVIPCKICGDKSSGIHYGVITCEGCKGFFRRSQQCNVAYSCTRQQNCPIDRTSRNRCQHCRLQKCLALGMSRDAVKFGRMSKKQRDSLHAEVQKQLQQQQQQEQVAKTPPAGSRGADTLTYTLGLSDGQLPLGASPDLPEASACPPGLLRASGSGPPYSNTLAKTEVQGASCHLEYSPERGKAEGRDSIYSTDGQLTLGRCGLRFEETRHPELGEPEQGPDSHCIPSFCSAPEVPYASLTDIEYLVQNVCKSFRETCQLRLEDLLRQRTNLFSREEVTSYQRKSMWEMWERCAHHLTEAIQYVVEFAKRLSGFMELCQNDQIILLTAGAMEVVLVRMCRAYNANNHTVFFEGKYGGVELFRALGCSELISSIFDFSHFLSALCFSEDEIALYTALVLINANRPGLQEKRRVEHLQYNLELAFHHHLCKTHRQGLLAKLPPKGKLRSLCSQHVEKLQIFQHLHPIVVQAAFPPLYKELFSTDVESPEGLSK
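A Gal4/UAS one-hybrid system in insect cells: metallothionein-promoter Gal4–ROR gamma fusion plus Photinus luciferase reporter. Copper sulfate 700 uM final, 20 hr ambient incubation, luminescent detection after 10 min with reagent.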
Gal4-VP16 FLuc – Gal4-VP16 reporter inhibition counter-screen | AID 2546 | Drosophila S2 Gal4-VP16 UAS-luciferase, luminescence, 20 h | Potency, µM (series often up to 53.6 µM), usual class: inhibitors | actives 3.5% (n = 310,000);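 further: Gal4-VP16 expression switched on by copper sulfate through the metallothionein promoter; nearly all actives have a fitted effect of over 50% in size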
KB-3-1 cytotox – KB-3-1 parental cell cytotoxicity. KB-3-1 viability, CellTiter-Glo ATP luminescence, 72 h. Potency, µM (highest dose often 46.1 µM), hits mostly cytotoxic. actives 1.4% (n = 400,000); further: nearly all actives have a fitted effect of over 60% in size
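Here the drug-naive KB-3-1 line serves as comparator for MDR sub-line selectivity; cells received compound titrations, 72 h at 37 °C, then CellTiter-Glo readout.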
KB-V1 cytotox – kills drug-selected multidrug resistant KB-V1 cells. KB-V1 MDR cells viability, CellTiter-Glo, 72 h. Potency, µM (doses to about 46.1 µM), most hits filed as cytotoxic. actives 3.4% (n = 400,000). AID 1347076; further: nearly all actives have a fitted effect of over 60% in size
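Potencies derive from concentration-effect curves fitted to normalized luminescence (CellTiter-Glo) of KB-V1 cells treated for 72 h at 37 degrees C in phenol-red-free DMEM containing 10% FBS.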
MCF10A rereplic – inducers of DNA re-replication in MCF 10A breast cells | Potency, µM (titrated, usually from 46.1 µM), actives largely listed as activators | MCF 10A DNA re-replication, Hoechst nuclear intensity, 48 h | actives 2.9% (n = 350,000); further: nearly all actives have a fitted effect of over 50% in size
SW480 rereplic – induces DNA re-replication in SW480 colon adenocarcinoma cells. SW480 DNA re-replication, Hoechst DNA content imaging, 48 h. Potency, µM (titrated, usually from 46.1 µM), usual class: activators. actives 1.8% (n = 340,000); further: nearly all actives have a fitted effect of over 55% in size
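DNA re-replication was detected as more nuclei of elevated Hoechst intensity after 48 hr exposure to compound (23 nL pinned per well of 250 cells).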
Each line names hits and unclear results; the compound was inactive in the other large screens. Sampled rows, rich in hits. Any-hit rate of the full collection: about 10%. The call rests on the fitted dose curve; in most records, active means well fitted curve in the direction sought with a large enough effect; inconclusive means small, poorly fitted or top-dose-only effect, or another doubt; inactive means no such curve, though single readings can be large; an effect the other way counts as inactive or inconclusive.

CC1CCN(C(=O)CSc2nnc3c(n2)[nH]c2ccccc23)CC1	KB-3-1 cytotox inconclusive, KB-V1 cytotox 16.4µM
COc1cc([N+](=O)[O-])cc(/C=N/NC(=O)CSc2ccccn2)c1O	RORgamma inh 0.63µM, Gal4-VP16 FLuc 6.3µM, KB-3-1 cytotox inconclusive, KB-V1 cytotox inconclusive, MCF10A rereplic inconclusive, SW480 rereplic inconclusive
O=[N+]([O-])c1cccc(NC(=S)Nc2nc(-c3ccc(Cl)cc3Cl)cs2)c1	RORgamma inh 2µM, Gal4-VP16 FLuc 3.2µM (no result: KB-3-1 cytotox, KB-V1 cytotox, MCF10A rereplic, SW480 rereplic)
O=C(CCl)N(c1ccc(Cl)cc1)c1c[nH]c2ccccc12	RORgamma inh 4.5µM, Gal4-VP16 FLuc 10µM, KB-3-1 cytotox inconclusive, KB-V1 cytotox 18µM, MCF10A rereplic 2.6µM, SW480 rereplic 21µM
CCOC(=O)c1ccc(NC(=O)CCc2c(C)nc3nc[nH]n3c2=O)cc1	none (no result: RORgamma inh, Gal4-VP16 FLuc, MCF10A rereplic, SW480 rereplic)
CCCCOc1cc(C)nc(NCc2ccccc2)n1	RORgamma inh inconclusive, KB-3-1 cytotox 10µM, KB-V1 cytotox inconclusive, MCF10A rereplic inconclusive, SW480 rereplic inconclusive
CC(=O)c1cn(CC(=O)Nc2cccc(C)c2C)c2ccccc12	RORgamma inh inconclusive, Gal4-VP16 FLuc 13µM, KB-3-1 cytotox inconclusive, KB-V1 cytotox inconclusive
COc1ccc(-c2c(C)oc3cc(O)cc(O)c3c2=O)cc1OC	RORgamma inh inconclusive, KB-V1 cytotox inconclusive
CCn1c(SCC(=O)N2CCCc3ccccc32)nc2c1c(=O)n(C)c(=O)n2C	KB-3-1 cytotox inconclusive, KB-V1 cytotox 2.9µM
CC(C)c1ccc(NC(=S)N2CCN(C)CC2)cc1	none
O=C(Nc1ccc(F)cc1F)c1noc2c1CCc1ccccc1-2	none (no result: RORgamma inh, Gal4-VP16 FLuc, MCF10A rereplic, SW480 rereplic)
CCCn1nnc(NC(=S)NC(=O)c2cccs2)n1	RORgamma inh 2µM, Gal4-VP16 FLuc 5.6µM (no result: SW480 rereplic)
CCN(CC)CCCNC(=O)c1ccc2nc(CCc3ccccc3)oc2c1	none (no result: RORgamma inh, Gal4-VP16 FLuc, MCF10A rereplic, SW480 rereplic)
CCN(CC)CCOCCOC(=O)C(CC)(CC)c1ccccc1 (tested in a mixture with another compound)	MCF10A rereplic 29.9µM (no result: KB-3-1 cytotox, KB-V1 cytotox)
COc1ccc2[nH]c(=O)c3c(c2c1)OC(C)(C)C=C3	Gal4-VP16 FLuc 25.1µM, KB-3-1 cytotox inconclusive, KB-V1 cytotox inconclusive, MCF10A rereplic inconclusive
Cc1cc2ncn(CC(C)C)c2cc1C	RORgamma inh 7.9µM, Gal4-VP16 FLuc inconclusive
CCN(CC)c1ccc(C=Nc2ccc(C)cc2C)c(O)c1	none
CCCC1(c2ccccc2)NC(=O)N(CC(=O)c2[nH]c(C)c(C(=O)OCC)c2C)C1=O (stereo not given)	Gal4-VP16 FLuc inconclusive, KB-3-1 cytotox inconclusive, KB-V1 cytotox 23.1µM
Cc1ccccc1OCc1n[nH]c(=S)n1-c1cccc(Cl)c1	RORgamma inh 4µM, Gal4-VP16 FLuc 4.5µM
Cc1[nH]n(-c2ccccc2)c(=O)c1N=Nc1cccc(S(=O)(=O)N2CCOCC2)c1	RORgamma inh 7.9µM, Gal4-VP16 FLuc inconclusive, KB-V1 cytotox inconclusive
O=C(NNC(=O)c1ccccc1OCc1ccccc1Cl)c1csc(N2CCOCC2)n1	RORgamma inh 13µM, Gal4-VP16 FLuc inconclusive, KB-3-1 cytotox inconclusive
CS(=O)(=O)N(CC(=O)Nc1cc(Cl)ccc1Cl)c1ccccc1	KB-V1 cytotox 16µM
Cc1nn(C)c(-c2n[nH]c(=S)n2-c2ccccc2)c1Cl	RORgamma inh 11.2µM
CCc1ccccc1NC(=O)c1nc2nc(C)cc(C(F)F)n2n1	none (no result: RORgamma inh, Gal4-VP16 FLuc, MCF10A rereplic, SW480 rereplic)
NC(=O)c1nsc(C(=O)N(CCc2ccccc2)C(C(=O)NC2CCCC2)c2ccco2)c1N (stereo not given)	none
